Screens (PubChem BioAssay)
GLD-1 TGE inh: GLD-1-TGE RNA interaction inhibition (C. elegans). purified GLD-1 + fluorescein TGE RNA, fluorescence polarization. AID 2280. Q17339. inhibition, % at 5.96 µM. actives 0.44% (n = 320,000);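 active = percent inhibition above a per-plate cutoff, the plate mean of test compounds plus 3 SD, cut at about 30% in these data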
Target sequence (Q17339 whole entry, looked up): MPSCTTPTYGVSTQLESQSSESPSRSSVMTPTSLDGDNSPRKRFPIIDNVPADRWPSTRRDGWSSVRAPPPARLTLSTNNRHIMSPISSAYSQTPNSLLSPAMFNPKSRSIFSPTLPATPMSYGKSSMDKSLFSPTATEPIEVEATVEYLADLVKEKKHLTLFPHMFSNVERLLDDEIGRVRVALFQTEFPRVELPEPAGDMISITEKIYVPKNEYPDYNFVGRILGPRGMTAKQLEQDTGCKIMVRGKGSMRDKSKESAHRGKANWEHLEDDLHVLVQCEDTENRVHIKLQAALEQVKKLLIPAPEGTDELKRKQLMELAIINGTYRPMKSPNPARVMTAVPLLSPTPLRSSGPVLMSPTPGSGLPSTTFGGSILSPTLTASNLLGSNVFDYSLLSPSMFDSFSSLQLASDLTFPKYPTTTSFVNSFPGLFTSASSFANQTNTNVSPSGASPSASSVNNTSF
MCL1 BIM primary: MCL1-BIM-BH3 interaction inhibition (human). Q07820. GST-MCL1 / FITC-Bim-BH3 fluorescence polarization. inhibition, % at 10.9 µM. actives 0.68% (n = 320,000). AID 2057;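 active = inhibition above the mean inhibition of all tested compounds plus 3 SD, set per campaign, cut at about 40% in these data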;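 note: higher means more loss of mP so more displacement of Bim peptide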
MEX-5 binding: C. elegans MEX-5 TCR-2 RNA binding activity | MEX-5/FITC-TCR2 RNA binding, fluorescence polarization; hits give low values | Q9XUB2 | actives 0.38% (n = 300,000) | AID 1832 | activity score (negative = inhibition of binding), % at 10 µM;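 active = inhibition past about -25% in most replicates, and total fluorescence under double the plate's negative control median, limit read from the data; inconclusive = replicates evenly split on the limit, or fluorescence at least double controls; inactive = too little inhibition in most replicates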
CR mimetic SO: yeast age-related superoxide inhibition as caloric restriction mimetic | S. cerevisiae aged cells, superoxide DHE fluorescence; hits give low values | superoxide response (% of plate mean), % at 10 µM | actives 0.18% (n = 330,000) | AID 2690;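 active = superoxide response under a set limit, about three screen SD below normal, cut at about 65% in these data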;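 note: yeast aged for seven days with compound at 30 °C before DHE staining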
LANA-H2B inh: blocks KSHV LANA binding to histone H2A/H2B; Q9QR71; cell-free LANA-H2A/H2B peptide, fluorescence polarization; inhibition, % (no concentration beside the values); actives 0.6% (n = 320,000); AID 2629; in the data active = inhibition mostly above about 10%, no sharp cut-off; inactive = mostly below about 6.7%
Bcl-xL primary: blocks human Bcl-xL binding to Bim BH3 peptide; inhibition, % at 10.9 µM; GST-Bcl-xL / FITC-Bim BH3 peptide fluorescence polarization; AID 2129; Q07817; actives 0.7% (n = 320,000);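 active = inhibition above the mean of all tested compounds plus 3 SD, cutoff set per campaign, cut at about 30% in these data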;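 note: inhibitors lower millipolarization by displacing the labeled peptide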
Target sequence (Q07817 whole entry, looked up): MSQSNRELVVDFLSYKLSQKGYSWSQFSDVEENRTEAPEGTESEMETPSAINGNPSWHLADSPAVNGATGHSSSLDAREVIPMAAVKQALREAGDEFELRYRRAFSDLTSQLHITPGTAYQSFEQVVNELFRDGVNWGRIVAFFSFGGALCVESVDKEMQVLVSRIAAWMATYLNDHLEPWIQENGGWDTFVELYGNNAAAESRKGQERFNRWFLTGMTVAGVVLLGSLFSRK
Each line names hits and unclear results; the compound was inactive in the other large screens. Sampled rows, rich in hits. Any-hit rate of the full collection: about 1.9%.

C/C(=N/NC(=O)CNC(=O)COc1cccc(C)c1)c1ccc(Cl)cc1	none
CSc1sccc1/C=C(/C#N)C(=O)c1ccco1	MEX-5 binding -27
Cc1ccccc1CC1(CO)CCCN(C(=O)CCCN2CCCCC2=O)C1 (stereo unspecified)	LANA-H2B inh 83
COc1ccc(-c2nc(-c3ccccc3)nc(N3CCN(C)CC3)c2C#N)cc1	none
O=C(c1ccccc1)N1CCN(Cc2ccccc2)CC1	none
COc1cc(/C=C2\SC(=O)N(CCNC(=O)c3sc4cc(F)ccc4c3Cl)C2=O)cc(OC)c1OC	LANA-H2B inh 15
COC/C=C/C1=CC2=CC(=O)C(C)(OC(=O)c3cnc4ccccc4n3)C(=O)C2=CN1CCc1ccccn1 (stereo unspecified)	GLD-1 TGE inh 32, MCL1 BIM primary 55, Bcl-xL primary 52
COc1ccccc1NC(=O)/C(=C\c1cccnc1)NC(=O)c1ccc(C)cc1	none
Cc1c(C)n(Cc2ccccc2)c2ncnc(NCCCO)c12	none
O=C(CNC(=O)C(c1ccccc1)c1ccccc1)N/N=C\c1cccc(O)c1	LANA-H2B inh 94
COc1cc([N+](=O)[O-])ccc1N1C(=O)CC(Sc2nccc(C)n2)C1=O (stereo unspecified)	LANA-H2B inh 15
COc1cc(/C=C/C(=O)N2CCN(C(=O)/C=C/c3cc(OC)c(OC)c(OC)c3)CC2)cc(OC)c1OC	GLD-1 TGE inh 109
N#Cc1ccccc1NC(=O)COC(=O)c1ccc2c(c1)OCO2	none (no result: MEX-5 binding)
CSc1nnc(-c2ccc([N+](=O)[O-])cc2)o1	none
CC1CCC2(CC1)N=C(N)Nc1nc3ccccc3n12 (stereo unspecified)	none
CC(C)CCOc1ccc(C(=O)NNC(=O)CNC(=O)c2ccccc2F)cc1	none (no result: MCL1 BIM primary, MEX-5 binding, Bcl-xL primary)
CCOC(=O)C1=C(C)N=C2c3ccccc3C(=O)C2C1c1ccc(Cl)cc1 (stereo unspecified)	none
COc1cc2c3nnc(-c4ccc(F)cc4)c-3cn(Cc3ccc(C)cc3)c2cc1OC	MEX-5 binding inconclusive
COc1ccc(CNc2nnnn2C)c(OC)c1	none
CC(=O)c1ccccc1NC(=O)COC(=O)c1cc[n+]([O-])cc1	none (no result: MCL1 BIM primary, MEX-5 binding, Bcl-xL primary)
COc1ccc(/C=C/C(=O)OCC(=O)NCc2ccccc2Cl)cc1OC	none (no result: MCL1 BIM primary, MEX-5 binding, Bcl-xL primary)
Cc1ccc(NC(=O)CN(C)C(=O)COc2ccccc2-c2ccccc2)cc1	none (no result: MCL1 BIM primary, MEX-5 binding, Bcl-xL primary)
Cc1ccc(S(=O)(=O)N2CCCCC2)cc1NC(=O)C1CCC1	none (no result: MEX-5 binding)
Oc1ccc(N=Nc2cccc(Cl)c2)cc1C=Nc1ccc(N2CCOCC2)cc1	none (no result: GLD-1 TGE inh, MCL1 BIM primary, CR mimetic SO, LANA-H2B inh, Bcl-xL primary)
O=C(O)c1cc(-c2ccco2)nc2cc3ccccc3cc12	Bcl-xL primary 35
[O-][n+]1c2ccccc2cc2ccccc21	LANA-H2B inh 18
CC1=C(C(=O)NCc2ccccc2)C(c2ccc(C)o2)n2ncnc2N1 (stereo unspecified)	MCL1 BIM primary 42, Bcl-xL primary 38
C#CCN1C(=O)S/C(=C/C=C/c2ccc(N(C)C)cc2)C1=O	MCL1 BIM primary 44, Bcl-xL primary 55 (no result: MEX-5 binding)
CCN1/C(=C/C(C)=C/c2sc3ccccc3[n+]2CC)Sc2ccccc21	GLD-1 TGE inh active, Bcl-xL primary 33.5
O=C(Cc1cccs1)Nc1ccc(C(=O)O)cc1	none
CN1/C(=C\C=C(/C#N)C(=O)Nc2ccccc2F)C(C)(C)c2ccccc21	MEX-5 binding -39
O=C1NCCO1	none (no result: MEX-5 binding)
COc1ccc(C(CNC(=O)c2cccc(S(=O)(=O)N3CCOCC3)c2)N2CCCC2)cc1 (stereo unspecified)	LANA-H2B inh 11 (no result: MEX-5 binding)
COc1ccc(-n2cc(CNCc3cnc4ccccn34)c(-c3cccc(F)c3)n2)cc1	MEX-5 binding -37
CC(C(=O)N1CCCCC1)N(C)CC(=O)Nc1cccc(F)c1 (stereo unspecified)	LANA-H2B inh 30 (no result: MEX-5 binding)
CCN1CCN(C(=O)c2ccc3c(=O)n(Cc4ccccc4OC)c(=S)[nH]c3c2)CC1	MEX-5 binding -29
Cc1ccc(NC2CCCN(C(=O)C3CCCC3)C2)cc1C (stereo unspecified)	none
O=C(Oc1ccccc1/C=C\C(=O)c1cc2ccccc2o1)c1cccc(F)c1	LANA-H2B inh 17
Clc1ccc(-c2ccnc(-n3cccc3)n2)s1	LANA-H2B inh 30
NS(=O)(=O)c1cccc(NC(=O)COc2ncnc3c2cnn3-c2ccccc2)c1	LANA-H2B inh 131
Nc1ccc(SCC(=O)Nc2cccc([N+](=O)[O-])c2)cc1	LANA-H2B inh 71
COc1cccc(C(=O)NC(=S)Nc2cccnc2)c1	none
O=C(/C=C/c1ccc(Cl)c([N+](=O)[O-])c1)Nc1ccc(NC(=O)c2ccco2)cc1	none (no result: GLD-1 TGE inh, MCL1 BIM primary, CR mimetic SO, LANA-H2B inh, Bcl-xL primary)
CCC(C)NC(=O)CSc1nc2ccccc2c(=O)n1-c1c(C)n(C)n(-c2ccccc2)c1=O (stereo unspecified)	LANA-H2B inh 100
Cc1nc(NC(=O)CN2CCN(c3cccc(Cl)c3)CC2)sc1C(=O)N(C)C	none
CN(Cc1ccccc1)C(=O)c1cccc(NC(=O)C2CCCN(C(=O)OC(C)(C)C)C2)c1 (stereo unspecified)	none (no result: MCL1 BIM primary, MEX-5 binding, Bcl-xL primary)
C#CCOCCOCCOCCNc1nc(N2CCN(C(=O)[C@H](CC(N)=O)n3cc([C@@H](N)CC(N)=O)nn3)CC2)nc(N2CCN(C(=O)[C@H](CC(N)=O)n3cc([C@@H](N)CC(N)=O)nn3)CC2)n1	none (no result: MCL1 BIM primary, MEX-5 binding, Bcl-xL primary)
Cc1cccc(N(Cc2ccccc2)C(=O)c2ccc(S(C)(=O)=O)cc2)c1	LANA-H2B inh 23
COc1cccc(Oc2ccc(S(=O)(=O)N3CCOCC3)cc2[N+](=O)[O-])c1	none (no result: MCL1 BIM primary, MEX-5 binding, Bcl-xL primary)
Cc1cc(C)n(CCNC(=O)c2ccco2)n1	none
CC(=O)N1c2ccc(S(=O)(=O)N3CCCC(C(=O)Nc4ccc(F)cc4)C3)cc2CC1C (stereo unspecified)	Bcl-xL primary 73
CCCn1nc(C(=O)Nc2ccc(S(=O)(=O)Nc3nccs3)cc2)c2ccccc2c1=O	MEX-5 binding -41
Nc1cccc2c1C(=O)N(CCOc1ccccc1F)C2=O	Bcl-xL primary 35
COc1ccc(NC(=O)c2ccc(NC(=O)c3nc4nccc(C)n4n3)cc2)cc1	none (no result: MCL1 BIM primary, MEX-5 binding, Bcl-xL primary)
CC(C)CC(=O)N1CCN(C(=O)c2ccc(F)cc2)CC1	LANA-H2B inh 16
O=C(Nc1ccc(-c2cn3ccsc3n2)cc1)C1CC1	none
CC(=O)[C@H]1[C@@H]2C(=O)N(c3cccc(Cl)c3)C(=O)[C@@H]2[C@H]2c3ccccc3C=CN21	GLD-1 TGE inh 34.5, MCL1 BIM primary 51.3, Bcl-xL primary 61.1
Nc1cc2nsnc2cc1Br	MCL1 BIM primary 41, Bcl-xL primary 42
Cc1ccc(S(=O)(=O)N2[C@@H](c3ccc(Br)cc3)C(C(=O)O)=CC[C@H]2c2cccs2)cc1	none (no result: MCL1 BIM primary, MEX-5 binding, LANA-H2B inh, Bcl-xL primary)
COCCN(Cc1ccccc1)C(=O)c1ccc(C(=O)c2ccccc2)cc1	none (no result: MEX-5 binding)
COc1ccc(NC(=O)CN2CCC(n3c(C)nc4cc(F)ccc43)CC2)c(OC)c1	none
CCN(CC)c1ccc(C(=O)NNC(=O)C2CSC3(C)CCC(=O)N23)cc1 (stereo unspecified)	none (no result: MEX-5 binding)
